# Laboratory results published in PubChem BioAssay (NCATS).
# Records with an inconclusive call do not appear. A number with no mark means an inactive call. Calls of active or inactive are those of the source. Calls come from the whole dose curve; as a rule, active = well fitted inhibition curve with a large enough effect; inconclusive = small, poorly fitted or top-dose-only effect; inactive = flat fitted curve, though single readings scatter.
# Test: P-glycoprotein substrates identified in KB-8-5-11 adenocarcinoma cell line, qHTS therapeutic library screen (AID 1346987); note: nearly all actives have a fitted effect of over 65% in size
# Conditions: KB-8-5-11 (P-gp overexpressing) viability, CellTiter-Glo, 72 h; series mostly up to 44.5 µM; activity change, negative = cytotoxicity: at the top concentration
# In short: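 KB-8-5-11, a colchicine-selected P-gp-overexpressing KB-3-1 subline, was grown without colchicine for the assay. Cells were seeded at 500 cells/well, dosed in concentration-response and incubated 72 h at 37 degree C, 5% CO2. Viability was read by CellTiter-Glo luminescence.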
# % is set by controls: 0 for no effect and ±100 for the full control effect.
SMILES,outcome,"activity change, negative = cytotoxicity"
O=C(O)CCc1cccc(O)c1O[C@@H]1O[C@H](CO)[C@@H](O)[C@H](O)[C@H]1O,inactive,
O=C(O)C[C@H]1CCC(=O)[C@@H]1C/C=C\CCO,,1.97%
COc1cc(C(C)=O)ccc1O[C@@H]1O[C@H](CO)[C@@H](O)[C@H](O)[C@H]1O,,3.69%
O=C(O)CC/C=C\C[C@H]1CO[C@@H](c2ccccc2Cl)O[C@H]1c1ccccc1O,,6.55%
C=C1CCC(OC(C)=O)C2(C)CC3OC(=O)C(C)=C3CC12 (centres undefined),,-4.92%
COc1c2ccoc2nc2c(OC)c(O[C@@H]3O[C@@H](C)[C@H](O)[C@@H](O[C@@H]4O[C@H](CO)[C@@H](O)[C@H](O)[C@H]4O)[C@H]3OC(C)=O)ccc12,,6.1% [at 17.3 µM]
COc1cc(C(O)C2COC(c3ccc(OC4OC(CO)C(O)C(O)C4O)c(OC)c3)C2CO)ccc1O (centres undefined),,7.77% [at 17.3 µM]
CC1(C)CC[C@]2(C(=O)O[C@@H]3O[C@H](CO)[C@@H](O)[C@H](O)[C@H]3O)CC[C@]3(C)C(=CCC4[C@@]5(C)C[C@@H](O)[C@H](O)[C@@](C)(CO)C5[C@H](O)C[C@]43C)C2C1 (some centres undefined),,-2.73% [at 17.3 µM]
CC1CC2OCC3(O)CCC(O)C(C14CC(c1ccoc1)OC4=O)C23CO (centres undefined),inactive,
C/C(=C\C1CCC(C)C2CCC3(C)OC123)C(=O)O (centres undefined),,3.55%
CC1(C(=O)O)CCCC2(C)C3CC4C5CC3(CCC12)CC45C (centres undefined),,1.72%
CC1=C[C@H]2[C@@H](CC1=O)[C@H](C)C[C@H](O)[C@H]2C(C)C,,-19.5%
CN1CCCC1Cc1c[nH]c2ccc(CCS(=O)(=O)c3ccccc3)cc12 (centres undefined),,-18.3%
C=C1C(O)C(OC(=O)c2ccccc2)C2C(C)(C(=O)O)CCCC2(C)C1CC/C(C)=C\CO (centres undefined),,5.05% [at 17.3 µM]
